From PubChem BioAssay (NCI)
The panel holds about 79,000 compounds, 15% with a hit somewhere; the sample as a whole holds those more often. Values without a mark were called inactive. Calls of active or inactive are those of the source. No stated cut-off is given here; in the data, active means growth inhibition above about 70%; inactive means the rest.

How the values were obtained:
[1] = NCI Yeast Anticancer Drug Screen. Data for the rad50 strain (AID 155);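 further: 0% = growth of vehicle-only cultures of the same strain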; settings: S. cerevisiae rad50 strain growth inhibition, stronger effect = higher value
Outline: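 Vehicle-treated cultures provide the reference for the growth inhibition reported for compound-exposed, repair-deficient yeast.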

[2] = NCI Yeast Anticancer Drug Screen. Data for the mec2-1 strain (AID 157); settings: S. cerevisiae mec2-1 strain, stronger effect = higher value
Outline: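 Using mec2-1 yeast: add compound, measure growth, express inhibition versus vehicle-treated cultures.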

[3] = NCI Yeast Anticancer Drug Screen. Data for the sgs1 mgt1 strain (AID 161);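 further: 0% = growth of cultures given vehicle only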; settings: S. cerevisiae sgs1 mgt1 strain, stronger effect = higher value
Outline: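 Growth of a repair-deficient yeast mutant was monitored after compound treatment and expressed as inhibition relative to vehicle-treated cultures.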

[4] = NCI Yeast Anticancer Drug Screen. Data for the cln2 rad14 strain (AID 165);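 further: 0% = growth equal to vehicle treated cultures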; settings: S. cerevisiae cln2 rad14 strain, stronger effect = higher value
Outline: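 Yeast strain cln2 rad14, bearing defects in cell cycle control and DNA repair, serves as the test system; values reflect growth inhibition compared with vehicle.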

[5] = NCI Yeast Anticancer Drug Screen. Data for the bub3 strain (AID 167); settings: S. cerevisiae bub3 mutant strain, stronger effect = higher value
Outline: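 Mutant yeast screening strain plus compound; vehicle-treated cultures serve as the 0% inhibition reference.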

[6] = NCI Yeast Anticancer Drug Screen. Data for the mlh1 rad18 strain (AID 175); settings: S. cerevisiae mlh1 rad18 strain growth inhibition, stronger effect = higher value
Outline: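 Steps: expose repair-defective yeast to compound; measure growth; express inhibition against vehicle-treated controls.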

[7] = at 5.0 µM (retest, dose inferred, filed as 0.5)
[8] = at 50.0 µM (retest, dose inferred, filed as 5.0)

Row | SMILES | growth inhibition [1, 7] | growth inhibition [1, 8] | growth inhibition ([1]; at 50.0 µM) | growth inhibition [2, 7] | growth inhibition [2, 8] | growth inhibition ([2]; at 50.0 µM) | growth inhibition [3, 7] | growth inhibition [3, 8] | growth inhibition ([3]; at 50.0 µM) | growth inhibition [4, 7] | growth inhibition [4, 8] | growth inhibition ([4]; at 50.0 µM) | growth inhibition [5, 7] | growth inhibition [5, 8] | growth inhibition ([5]; at 50.0 µM) | growth inhibition [6, 7] | growth inhibition [6, 8] | growth inhibition ([6]; at 50.0 µM)
1 | CC1=C(C(=O)Nc2ccccc2)C(c2ccc(Cl)c(Cl)c2)C(C(=O)Nc2ccccc2)=C(C)N1 | 26% | 26% | 89% (active) | 21% | 21% | 92.8% (active) | 29% | 29% | 91.1% (active) | 8% | 8% | 91% (active) | 1% | 1% | 91.5% (active) | 25% | 25% | 90.6% (active)
2 | CCOc1ccc(C=Nc2ccc(/C=C(\C)C(=O)OCCC(C)C)cc2)cc1 | 50% | 98% (active) | 97.6% (active) | 72% (active) | 99% (active) | 98.2% (active) | 85% (active) | 99% (active) | 97.5% (active) | 94% (active) | 98% (active) | 97.2% (active) | 86% (active) | 97% (active) | 82.2% (active) | 92% (active) | 99% (active) | 98% (active)
3 | COc1ccc(N=Cc2cc(Br)cc(Br)c2O)cc1.COc1ccc(N=Cc2cc(Br)cc(Br)c2O)cc1.[Co] | 79% (active) | 75% (active) | 74% (active) | 80% (active) | 88% (active) | 79.6% (active) | 90% (active) | 85% (active) | 90.6% (active) | 48% | 66% | 52.7% | 86% (active) | 59% | 62.6% | 97% (active) | 78% (active) | 80.8% (active)
4 | COc1ccc2c(c1)sc(/C=C/c1ccc(O)c3ncccc13)[n+]2C | 12% | 88% (active) | 92.3% (active) | 49% | 92% (active) | 93.6% (active) | -53% | 94% (active) | 92% (active) | 3% | 86% (active) | 90.3% (active) | 19% | 86% (active) | 89.9% (active) | 62% | 92% (active) | 92.4% (active)
5 | CC(C(=O)c1ccc(Cl)cc1)C1OC(=O)C(Cl)=C1Cl (configuration not stated) | 43% | 54% | 90.8% (active) | 37% | 51% | 93.4% (active) | 43% | 70% (active) | 92.9% (active) | 32% | 43% | 87.7% (active) | 40% | 72% (active) | 91.5% (active) | 56% | 71% (active) | 91.7% (active)
6 | CN(C)c1nc(=NCc2ccco2)ss1 | 12% | 51% | 1.8% | 17% | 53% | 2.3% | 25% | 80% (active) | 17.9% | 13% | 32% | 5.2% | 32% | 76% (active) | -53% | 29% | 74% (active) | 9.8%
7 | COc1c([N+](=O)[O-])cc(-c2ccccc2)cc1[N+](=O)[O-] | -4% | 89% (active) | 69.9% | 10% | 98% (active) | 65.3% | 14% | 93% (active) | 77.8% (active) | -2% | 58% | 67.5% | 5% | 63% | 74.2% (active) | 26% | 96% (active) | 83.2% (active)
8 | O=c1[nH]cnc2c1ncn2CCc1ccccc1 | 0% | -6% | -11.6% | -6% | -2% | -1.55% | -3% | -5% | -4.45% | -4% | 3% | 49.1% | 0% | 4% | 4.85% | 4% | -10% | -19.8%
9 | CNC(=O)OCc1c(-c2ccccc2)c(-c2ccccc2)n(-c2ccc(OC)cc2)c1COC(=O)NC | 26% | 96% (active) | 36.1% | 18% | 98% (active) | 78.3% (active) | 20% | 98% (active) | 82.2% (active) | 26% | 98% (active) | 84.9% (active) | 17% | 99% (active) | 80% (active) | 23% | 97% (active) | 91% (active)
10 | CC(C)Nc1nc(NC(C)C)c2cnn(-c3ccccc3)c2n1 | 0% | 55% | 96.7% (active) | 1% | 69% | 83.9% (active) | 2% | 95% (active) | 98.5% (active) | -10% | 24% | 88.3% (active) | 1% | 68% | 81.7% (active) | 3% | 74% (active) | 95.5% (active)
11 | Cn1c(=O)c2c(nc([N+](=O)[O-])n2C)n(C)c1=O | 2% | 48% | 74.6% (active) | 9% | 39% | 63.8% | 4% | 39% | 76.9% (active) | -2% | 18% | 45.6% | 12% | 75% (active) | 79.3% (active) | 0% | 41% | 68%
12 | CCN(CC)CCC(=O)NC1c2ccc(Cl)cc2Oc2c(C)cccc21 (configuration not stated) | -23% | 21% | 54.6% | -1% | -7% | -14.2% | 2% | 19% | 40.6% | 18% | 51% | 15.2% | 3% | 7% | -30.5% | 8% | 44% | 17.6%
13 | COc1cc2c[n+](C)c3c4ccccc4ccc3c2cc1OC (tested in a mixture with another compound) | 27% | 87% (active) | 38% | 24% | 54% | 8.85% | 24% | 90% (active) | 7.1% | 21% | 69% | 9.7% | 27% | 81% (active) | 17.9% | 35% | 77% (active) | -18.6%
14 | CCCCOC(=O)C(C)OC(=O)NNc1ccccc1 (configuration not stated) | 10% | 51% | 48.2% | 0% | 12% | 36% | 1% | 39% | 36% | 7% | 34% | 36.7% | 9% | 88% (active) | 99% (active) | 6% | 87% (active) | 67%
15 | CO/N=C/c1ccc([N+](=O)[O-])s1 | -147% | 95% (active) | 65.7% | -44% | 80% (active) | 16.6% | -51% | 71% (active) | 33.8% | -63% | 48% | 7.5% | -61% | 76% (active) | 29.7% | -108% | 94% (active) | 75.5% (active)
16 | S=C(Nc1cc(Cl)c(Cl)cc1Cl)SCc1ccccc1 | 14% | 97% (active) | 98.7% (active) | 8% | 99% (active) | 99.3% (active) | 30% | 99% (active) | 99.2% (active) | 12% | 98% (active) | 97.8% (active) | 39% | 99% (active) | 99.2% (active) | 55% | 99% (active) | 99% (active)
17 | O=C1c2ccccc2-c2nc3ncccc3cc21 | 27% | 93% (active) | 95.7% (active) | 6% | 83% (active) | 56.1% | 4% | 78% (active) | 42.2% | 6% | 63% | 57.9% | 4% | 57% | 79.4% (active) | -5% | 88% (active) | 71.4% (active)
18 | Cc1ccccc1Sc1ccccc1[N+](=O)[O-] | 2% | 35% | 12.9% | 1% | 5% | 12.8% | 0% | 27% | 26.1% | 5% | 7% | 11.1% | -1% | 8% | 20.6% | 2% | 39% | 74.5% (active)
19 | O=C1CCC(Cc2ccc(Br)cc2)C(=O)N1 (configuration not stated) | -4% | 7% | -11.7% | -4% | 1% | 7.2% | 19% | 96% (active) | 93.7% (active) | -3% | 3% | -77.2% | -6% | -1% | -54% | -6% | 5% | -2.1%
